19 compounds from PubChem BioAssay can be followed below.

Experiment [1] is described as follows: SK-BR-3 cell growth inhibitors, pilot screen, 24 h, human (AID 572;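 active = viability at or below 10% of carrier control in both of two separate runs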;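 also: compound exposure lasted between 18 and 24 h rather than exactly 24 h; 100% = carrier-treated control wells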). To be noted: SK-BR-3 viability, CellTiter-Glo luminescence, at 10 µM, stronger effect = lower value. On the technique in general: ATP-based viability assays read luminescence as a measure of living cells.
Experiment [2] in a line: HUVEC growth inhibition – cell-based, human, primary screen (AID 575).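 Also: 100% = median of untreated cell wells with 0.1% DMSO on each plate.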 To be noted: HUVEC proliferation, CellTiter-Glo luminescence, 72 h; at 10 µM; stronger effect = lower value.
The nature of experiment [3]: growth inhibitors of H69AR lung tumor, primary screen, human, duplicate replicates (AID 580;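 active = viability at or under a set limit in both replicates, limit being median viability minus 3 SD, cut at about 48% in these data, passing the limit was not always enough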;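 also: 100% = mean luminescence of untreated wells and 0% = no signal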). The note with it: H69AR lung tumor cells viability, ATP luminescence, 72 h; at 10 µM; stronger effect = lower value.
The nature of experiment [4]: reversal of MRP1-mediated doxorubicin resistance, pilot screen, H69AR cells, doxorubicin co-treatment (AID 601;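 active = viability loss from added drug above about 55%, and viability with drug at most 40%, in both replicates, limit read from the data, passing the limit was not always enough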). The note with it: CellTiter-Glo, 72 h, at 10 µM; for differential viability (reversal): stronger effect = higher value.
The nature of experiment [5]: 384-well plate pilot, post-Golgi transport modulator project, inhibition of yeast transport mutant growth (AID 636; in the data active = inhibition above about 31%). The note with it: absorbance 615 nm, about 18 h, stronger effect = higher value.
Experiment [6] in a line: growth suppression of yeast trafficking mutant, preliminary HTS, modulators of trafficking downstream of Golgi apparatus project, 1536-format plate, OD 615 nm (AID 637; in the data active = inhibition above about 30%). The note with it: yeast transport mutant growth, absorbance 615 nm, 18 h; stronger effect = higher value.
[7] abbreviates: H69AR cells + 2 uM doxorubicin, measured here: viability with 2 uM doxorubicin, stronger effect = lower value.
The mark [8] stands for this setting: H69AR cells, compound alone cytotoxicity.

The source made the active and inactive calls.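 The calls were made as follows, unless noted: active = viability at or below 30% in both replicate assays; inconclusive = viability at or below 30% in just one of the two assays; inactive = the rest.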

Turning to `Cc1ccccc1Nc1nc(N)nc(CSCc2c(C)noc2C)n1`, the viability (in general, a read-out of living cells in per cent, often relative to untreated cells) is 88% (inactive) in experiment [1]; 101% (inactive) in experiment [2]; 96.4% (inactive) in experiment [3]; 98.2% in experiment [4] (setting [7]); 96.4% in experiment [4] (setting [8]). Besides, in experiment [4] (H69AR cells + 2 uM doxorubicin), the differential viability (reversal) was -1.78% (inactive). The figures for the inhibition in experiment [5] and in experiment [6] were 3.51% (inactive) and 3.09% (inactive), respectively.

`CCOC(=O)N1CCN(C(=O)COc2cc(=O)n(C)c3ccccc23)CC1`: the viability in experiment [1] was 98% (inactive); in experiment [2], 98.2% (inactive); in experiment [3], 98.2% (inactive); in experiment [4] (setting [7]), 81.5%; in experiment [4] (setting [8]) it was 98.2%. Moreover, the differential viability (reversal) in experiment [4] (H69AR cells + 2 uM doxorubicin) is 16.7% (inactive). Also, the figures for the inhibition in experiment [5] and in experiment [6] were 0.91% (inactive) and 15.9% (inactive), respectively.

In the case of `O=C1CC(c2ccccc2)Cc2nc(N3CCc4ccccc43)ncc21` (configuration not stated), the viability was 79% (inactive) in experiment [1]; 108% (inactive) in experiment [2]; 76.5% (inactive) in experiment [3]; 64.6% in experiment [4] (setting [7]); 76.5% in experiment [4] (setting [8]). For the same compound, the differential viability (reversal) in experiment [4] (H69AR cells + 2 uM doxorubicin) is 12% (inactive). Besides, the inhibition (commonly the change of the read-out against control, counted positive when it falls) is -6.89% (inactive) in experiment [5] and 1.82% (inactive) in experiment [6].

Consider `COc1ccc(C(c2nnnn2C2CCCC2)N2CCC(C)CC2)c(OC)c1` (configuration not stated), for which the viability in experiment [1] is 154% (inactive); in experiment [2], 91.4% (inactive); in experiment [3], 87.8% (inactive); in experiment [4] (setting [7]), 96.7%; in experiment [4] (setting [8]), 87.8%. Also, in experiment [4] (H69AR cells + 2 uM doxorubicin), the differential viability (reversal) is -8.92% (inactive). For the same compound, the inhibition is -0.26% (inactive) in experiment [5] and -3.28% (inactive) in experiment [6].

Take `O=C(CSc1nnc(NC(=O)C2CCC2)s1)NC1CC1`: the viability in experiment [1] was 100% (inactive); in experiment [2], 106% (inactive); in experiment [3] it was 106% (inactive); in experiment [4] (setting [7]) it was 93.4%; in experiment [4] (setting [8]), 106%. Besides, the differential viability (reversal) in experiment [4] (H69AR cells + 2 uM doxorubicin) was 12.2% (inactive). The inhibition in experiment [5] is -6.76% (inactive); in experiment [6] it was 2% (inactive).

As to `Cc1ccc(C)c(CSc2nnc(CCN)o2)c1`, the viability in experiment [1] is 101% (inactive); in experiment [2] it was 41.5% (inactive); in experiment [3] it was 71.2% (inactive); in experiment [4] (setting [7]), 91.8%; in experiment [4] (setting [8]) it was 71.2%. The differential viability (reversal) in experiment [4] (H69AR cells + 2 uM doxorubicin) was -20.6% (inactive). Also, the inhibition is -7.67% (inactive) in experiment [5] and 5.45% (inactive) in experiment [6].

With `CC(CC(=O)NCc1ccccc1)C1CCCO1` (configuration not stated), the viability in experiment [1] is 130% (inactive); in experiment [2], 102% (inactive); in experiment [3], 93.4% (inactive); in experiment [4] (setting [7]), 91.2%; in experiment [4] (setting [8]) it was 93.4%. Further, in experiment [4] (H69AR cells + 2 uM doxorubicin), the differential viability (reversal) is 2.22% (inactive). The inhibition in experiment [5] is -2.21% (inactive); in experiment [6], 4.75% (inactive).

With `COC(=O)c1ccc(CSc2nc3ccccc3s2)o1`, the viability in experiment [1] is 101% (inactive); in experiment [2], 88.7% (inactive); in experiment [3], 85% (inactive); in experiment [4] (setting [7]) it was 104%; in experiment [4] (setting [8]), 85%. Moreover, the differential viability (reversal) in experiment [4] (H69AR cells + 2 uM doxorubicin) was -19.3% (inactive). The inhibition in experiment [5] was -4.93% (inactive); in experiment [6], -3.09% (inactive).

With `CCc1nnc(NC(=O)CSc2nnc3ncccn23)s1`, the viability in experiment [1] was 91% (inactive); in experiment [2] it was 108% (inactive); in experiment [3], 95.5% (inactive); in experiment [4] (setting [7]), 98.7%; in experiment [4] (setting [8]) it was 95.5%. In experiment [4] (H69AR cells + 2 uM doxorubicin), the differential viability (reversal) was -3.16% (inactive). Also, the values for the inhibition in experiment [5] and in experiment [6] were -5.07% (inactive) and 3.27% (inactive), respectively.

As for `CCOC(=O)CSC1=C(C#N)C(c2ccc3c(c2)OCO3)CC(=O)N1` (configuration not stated), the viability in experiment [1] is 90% (inactive); in experiment [2], 73.1% (inactive); in experiment [3] it was 13.1% (active); in experiment [4] (setting [7]), 65.5%; in experiment [4] (setting [8]) it was 13.1%. The differential viability (reversal) in experiment [4] (H69AR cells + 2 uM doxorubicin) is -52.4% (inactive). The inhibition is -5.41% (inactive) in experiment [5] and -2.36% (inactive) in experiment [6].

Consider `CCC(c1nnc(SCC(=O)Nc2ccc(C(=O)Nc3ccccc3OC)cc2)o1)N(C)C` (configuration not stated), for which the viability was 65% (inactive) in experiment [1]; 96.7% (inactive) in experiment [2]; 107% (inactive) in experiment [3]; 99% in experiment [4] (setting [7]); 107% in experiment [4] (setting [8]). For the same compound, the differential viability (reversal) in experiment [4] (H69AR cells + 2 uM doxorubicin) was 7.67% (inactive). In addition, the figures for the inhibition in experiment [5] and in experiment [6] were -6.3% (inactive) and -2.18% (inactive), respectively.

Regarding `CCCCCc1nnc(NC(=O)Cc2cccs2)s1`, the viability in experiment [1] is 74% (inactive); in experiment [2], 110% (inactive); in experiment [3], 102% (inactive); in experiment [4] (setting [7]) it was 90.8%; in experiment [4] (setting [8]) it was 102%. In addition, the differential viability (reversal) in experiment [4] (H69AR cells + 2 uM doxorubicin) was 10.7% (inactive). The figures for the inhibition in experiment [5] and in experiment [6] were -6.71% (inactive) and 3.64% (inactive), respectively.

Regarding `COCCn1nnnc1CN1CCC(Cc2ccccc2)CC1`, the viability in experiment [1] was 134% (inactive); in experiment [2] it was 102% (inactive); in experiment [3], 95.3% (inactive); in experiment [4] (setting [7]) it was 90.1%; in experiment [4] (setting [8]) it was 95.3%. In addition, in experiment [4] (H69AR cells + 2 uM doxorubicin), the differential viability (reversal) is 5.17% (inactive). Also, the inhibition in experiment [5] is -3.84% (inactive); in experiment [6] it was 4.68% (inactive).

`COC(=O)CNC(=O)COC(=O)c1cc(Cl)cc(Cl)c1N`: the viability in experiment [1] is 104% (inactive); in experiment [2], 96.6% (inactive); in experiment [3] it was 92.6% (inactive); in experiment [4] (setting [7]), 95.5%; in experiment [4] (setting [8]), 92.6%. Also, the differential viability (reversal) in experiment [4] (H69AR cells + 2 uM doxorubicin) is -2.94% (inactive). For the same compound, the inhibition in experiment [5] is 0.82% (inactive); in experiment [6], 45.3% (active).

Take `O=C1[C@@H]2C(c3ccccc3Cl)=NO[C@@H]2C(=O)N1Cc1ccccc1`: the viability in experiment [1] is 96% (inactive); in experiment [2], 116% (inactive); in experiment [3] it was 104% (inactive); in experiment [4] (setting [7]) it was 100%; in experiment [4] (setting [8]), 104%. In experiment [4] (H69AR cells + 2 uM doxorubicin), the differential viability (reversal) was 4.24% (inactive). In addition, the inhibition was -6.76% (inactive) in experiment [5] and 3.09% (inactive) in experiment [6].

Consider `CCn1cc(C(=O)O)c(=O)c2cc(F)c(N3CCNCC3)nc21`, for which the viability in experiment [1] was 106% (inactive); in experiment [2], 84% (inactive); in experiment [3] it was 105% (inactive); in experiment [4] (setting [7]) it was 102%; in experiment [4] (setting [8]) it was 105%. For the same compound, in experiment [4] (H69AR cells + 2 uM doxorubicin), the differential viability (reversal) is 3.24% (inactive). The inhibition in experiment [5] is 2.34% (inactive); in experiment [6], -2.33% (inactive).

In the case of `Cc1cc2cc(CNC(=O)c3ccc4c(c3)OCO4)ccc2[nH]1`, the viability in experiment [1] was 102% (inactive); in experiment [2] it was 114% (inactive); in experiment [3] it was 89.1% (inactive); in experiment [4] (setting [7]), 92.3%; in experiment [4] (setting [8]), 89.1%. Besides, in experiment [4] (H69AR cells + 2 uM doxorubicin), the differential viability (reversal) is -3.21% (inactive). Besides, the inhibition was -1.56% (inactive) in experiment [5] and 3.61% (inactive) in experiment [6].

As to `CCOC(=O)c1c(NC(=O)Cn2c(=O)oc3ccccc32)oc(C)c1C(C)=O`, the viability is 81% (inactive) in experiment [1]; 99.3% (inactive) in experiment [2]; 101% (inactive) in experiment [3]; 95.1% in experiment [4] (setting [7]); 101% in experiment [4] (setting [8]). In addition, in experiment [4] (H69AR cells + 2 uM doxorubicin), the differential viability (reversal) was 5.86% (inactive). In addition, the inhibition in experiment [5] was -1.23% (inactive); in experiment [6] it was -4.52% (inactive).

For the compound `Cc1ccc2c(c1C)NC(C(=O)O)C1CC=CC21` (configuration not stated), the viability was 91% (inactive) in experiment [1]; 98.1% (inactive) in experiment [2]; 98.2% (inactive) in experiment [3]; 96.7% in experiment [4] (setting [7]); 98.2% in experiment [4] (setting [8]). Also, the differential viability (reversal) in experiment [4] (H69AR cells + 2 uM doxorubicin) is 1.46% (inactive). The inhibition in experiment [5] was -1.73% (inactive); in experiment [6], -1.09% (inactive).
